The values below come from PubChem BioAssay (Tox21).

Test [1] can be described thus: qHTS assay for small molecule agonists of the p53 signaling pathway (AID 651631; calls by dose curve; also: nearly all actives have a fitted effect of over 15% in size; also: potency is read from the fitted curve at half-maximal effect). A digest of the protocol: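 HCT-116 p53RE-bla reporter line, 16 h compound treatment at 37 °C, then fluorescence after 2 h with B/G FRET substrate.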
Test [2] is described as follows: qHTS assay for small molecules that induce genotoxicity in human embryonic kidney cells expressing luciferase-tagged ATAD5 (AID 651632). Also: nearly all actives have a fitted effect of over 15% in size. The gist of the method:
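Concentration-response screen for ATAD5 upregulation in HEK293T luciferase reporter cells; 16 hr treatment at 37C, then luminescence after 30 min with Amplite at room temperature.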

The nature of test [3]: qHTS assay for small molecule agonists of the p53 signaling pathway - cell viability (AID 651633; calls by dose curve; also: nearly all actives have a fitted effect of over 30% in size; also: potency is read from the fitted curve at half-maximal effect). A digest of the protocol: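 Viability counter-read: CellTiter-Glo luminescence (30 min, room temperature) in the same p53RE-bla plates. These plates had been exposed to compounds for 16 h at 37 C.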
The nature of test [4]: qHTS assay for small molecules that induce genotoxicity in human embryonic kidney cells expressing luciferase-tagged ATAD5 - cell viability (AID 651634; calls by dose curve; also: nearly all actives have a fitted effect of over 25% in size). A digest of the protocol:
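15.5 hr compound or vehicle exposure of HEK293T cells expressing luciferase-tagged ATAD5 at 37C; live-cell protease activity is read by fluorescence after 30 min of CellTiter-Fluor.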

A short description of test [5]: qHTS assay to test for compound auto fluorescence at 590 nm (red) in HepG2 cells (AID 720674). The gist of the method: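 1 hr compound incubation on HepG2 cells, 37 C, 5% CO2; plate read ex 540 nm / em 590 nm; intensities reported as Rose Bengal sodium equivalents.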
Test [6] in a line: qHTS assay to test for compound auto fluorescence at 535 nm (green) in HepG2 cells (AID 720675).
A short description of test [7]: qHTS assay to test for compound auto fluorescence at 460 nm (blue) in HEK293 cells (AID 720678). The gist of the method:
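HEK293 cells (2,000 per well, medium with 10% dialyzed FBS) attached for 4-5 hr at 37C, then received compound and stood overnight at 37C, 5% CO2. Blue fluorescence was read at Ex/Em 405/460 nm and expressed relative to triamterene.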

Test [8] in a line: qHTS assay to test for compound auto fluorescence at 590 nm (red) in HEK293 cells (AID 720679). A digest of the protocol: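 HEK293 cells (2,000/well, medium with 10% dialyzed FBS) attached for 4-5 hr at 37C, received 23 nL compound and were incubated overnight at 37C, 5% CO2. Red fluorescence was then read at 540/590nm Ex/Em, referenced to Rose Bengal sodium.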
Test [9] in a line: qHTS assay to test for compound auto fluorescence at 535 nm (green) in HEK293 cells (AID 720680).
Test [10] is described as follows: qHTS assay to test for compound auto fluorescence at 460 nm (blue) in HEK293 cell free culture (AID 720681). The gist of the method:
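Blue fluorescence (Ex 405/Em 460 nm, triamterene-equivalent) was read immediately after pin transfer of compound or DMSO into medium (DMEM, 10% FBS) without cells.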

A short description of test [11]: qHTS assay to test for compound auto fluorescence at 535 nm (green) in HEK293 cell free culture (AID 720682). The gist of the method: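 Steps: dispense DMEM/10% FBS into empty wells; pin in compound or DMSO; measure fluorescence at 485/535 nm. Values are fluorescein equivalents.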
Test [12] can be described thus: qHTS assay to test for compound auto fluorescence at 590 nm (red) in HEK293 cell free culture (AID 720683). The gist of the method:
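Red-channel autofluorescence of compounds in culture medium (DMEM, 10% FBS), no cells, measured at 540/590 nm. Rose Bengal sodium is the reference fluorophore for equivalence.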

Test [13] in a line: qHTS assay to test for compound auto fluorescence at 590 nm (red) in HepG2 cell free culture (AID 720684). A digest of the protocol:
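Cell-free; medium MEM + 10% FBS; compound or DMSO added by pintool; read Ex 540/Em 590 nm; Rose Bengal sodium as red reference fluorophore.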

Test [14] is described as follows: qHTS assay to test for compound auto fluorescence at 460 nm (blue) in HepG2 cell free culture (AID 720685). A digest of the protocol:
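Cell-free plates of MEM plus 10% FBS received 23 nL compound or DMSO vehicle; blue-channel (405/460 nm) intensity scored against triamterene as reference fluorophore.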

Test [15] is described as follows: qHTS assay to test for compound auto fluorescence at 535 nm (green) in HepG2 cell free culture (AID 720686).
A short description of test [16]: qHTS assay to test for compound auto fluorescence at 460 nm (blue) in HepG2 cells (AID 720687). A digest of the protocol:
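Blue-channel autofluorescence (Ex/Em 405/460 nm, triamterene-equivalent) was measured after 1 hr compound exposure at 37 C, 5% CO2. Cells were HepG2, plated overnight at 37 C in MEM plus 10% FBS.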

Test [17] concerns the target Glucocorticoid receptor (Homo sapiens) (UniProt P04150). Kind of test: qHTS assay to identify small molecule agonists of the glucocorticoid receptor (GR) signaling pathway (AID 720691; active = well fitted activation curve with a large enough effect in the signal ratio in the repeat runs, not every such curve was filed as active; the % refers to the signal ratio). Conditions: GR-bla HeLa, beta-lactamase reporter ratio, 18 h; activation: at 62.4 µM (top of the series). The gist of the method: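 Measures GR pathway activation through a GRE-beta-lactamase reporter stably integrated in HeLa cells, with 18 h compound treatment at 37 C and fluorescence detection using a FRET substrate.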

Test [18] has the same target. Kind of test: qHTS assay to identify small molecule antagonists of the glucocorticoid receptor (GR) signaling pathway (AID 720692; active = well fitted inhibition curve with a large enough effect in the signal ratio in the repeat runs, not every such curve was filed as active; the % refers to the signal ratio). The gist of the method:
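Tox21 10K library screened in concentration-response for blockade of dexamethasone (5 nM final)-induced GRE-bla reporter activity in HeLa cells; 18 h treatment, fluorescence read.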

A short description of test [19]: qHTS assay for small molecule disruptors of the mitochondrial membrane potential - cell viability (AID 720634; calls by dose curve; also: nearly all actives have a fitted effect of over 20% in size; also: potency is read from the fitted curve at half-maximal effect). The gist of the method: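 In this qHTS format, HepG2 cells plated overnight were pinned with compound, incubated 1 hr, and assayed for ATP luminescence with CellTiter-Glo after m-MPI dye addition.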
Test [20] is described as follows: qHTS assay for small molecule disruptors of the mitochondrial membrane potential (AID 720635). Also: potency is read from the fitted curve at half-maximal effect. A digest of the protocol: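 Mitochondrial membrane potential tracked with Mito-MPS dye, red aggregates (ex 540/em 590 nm) against green monomers (ex 490/em 535 nm). Compound treatment 1 hr at 37C, dye 30 min in HepG2.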

Values joined by “and” are separate entries in the source; they are usually repeats but may differ in a detail not shown here. Identical values can stand only once. Unmarked numbers belong to inactive results. Records with an inconclusive call do not appear. Active and inactive are the calls of the source. Unless noted, calls follow the shape of the dose curve; as a rule, active = well fitted curve in the direction sought with a large enough effect in the repeat runs; inconclusive = weak or mixed curves; inactive = no such curve, though single readings can be large; an effect the other way counts as inactive or inconclusive.

Glucocorticoid receptor (Homo sapiens), sequence (P04150 whole entry, looked up): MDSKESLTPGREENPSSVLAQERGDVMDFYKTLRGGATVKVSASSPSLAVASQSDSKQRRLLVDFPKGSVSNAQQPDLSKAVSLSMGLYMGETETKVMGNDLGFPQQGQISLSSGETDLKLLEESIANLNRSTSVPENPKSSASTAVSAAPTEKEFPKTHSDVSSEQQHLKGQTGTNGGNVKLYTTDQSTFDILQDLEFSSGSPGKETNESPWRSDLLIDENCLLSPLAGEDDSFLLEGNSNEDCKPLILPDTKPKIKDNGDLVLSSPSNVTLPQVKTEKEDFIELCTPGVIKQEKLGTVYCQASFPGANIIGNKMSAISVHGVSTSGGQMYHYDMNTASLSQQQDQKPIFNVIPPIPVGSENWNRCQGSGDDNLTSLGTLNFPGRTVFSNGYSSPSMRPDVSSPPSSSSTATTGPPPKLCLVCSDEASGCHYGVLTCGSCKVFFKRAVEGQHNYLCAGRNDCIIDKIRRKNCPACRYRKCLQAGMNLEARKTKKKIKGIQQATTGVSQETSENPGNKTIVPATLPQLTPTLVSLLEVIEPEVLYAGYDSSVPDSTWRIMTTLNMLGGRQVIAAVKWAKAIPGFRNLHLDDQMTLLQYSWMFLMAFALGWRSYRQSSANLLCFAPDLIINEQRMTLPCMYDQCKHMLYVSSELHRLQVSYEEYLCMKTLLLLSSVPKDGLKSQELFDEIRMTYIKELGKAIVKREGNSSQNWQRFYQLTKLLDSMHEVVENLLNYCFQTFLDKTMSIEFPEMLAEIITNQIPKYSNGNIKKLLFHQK

In the case of `C#CCO`, the Potency result in test [1], in test [2], in [3], in [4], in [6] and in test [7] was “inactive” in each case. In addition, the Potency result in test [10], in test [14], in [15], in test [16], in [17] and in [18] was “inactive” each time. Also, the compound was classed as inactive in test [5], in test [8], in test [9], in [11], in test [12] and in test [13].
Take `CCN(CC)C(=O)N[C@@H]1C=C2c3cccc4[nH]cc(c34)C[C@@H]2N(C)C1`: the Potency entry in [1], in test [2], in test [3], in test [19], in [6] and in [7] was “inactive” in each case. In addition, the Potency result in test [10], in test [14], in test [15], in test [16] and in test [18] was “inactive” throughout. Besides, in [20], the Potency is 1.68 µM (active). In addition, the compound was called inactive in test [5], in test [8], in test [9], in [11], in [12] and in test [13].
For `COc1nc(C)nc(NC(=O)NS(=O)(=O)c2ccccc2Cl)n1`, the Potency entry in test [1], in [2], in test [3], in [19], in test [20] and in [6] was “inactive” in each case. For the same compound, the Potency entry in test [7], in [10], in [14], in [15], in test [16] and in test [17] was “inactive” throughout. Also, the Potency result in test [18] was “inactive”. The compound was called inactive in [5], in [8], in [9], in test [11], in test [12] and in test [13].
As for `CN/C(=N\[N+](=O)[O-])NCc1cnc(Cl)s1`, the Potency result in test [1], in test [2], in test [3], in test [6], in test [7] and in test [10] was “inactive” in each case. The Potency entry in test [14], in test [15] and in [16] was “inactive” throughout. Further, the compound was called inactive in [8], in [9], in test [11] and in [12].
As for `CCCCCON=O`, the Potency result in test [1], in test [2], in test [3], in test [19], in test [20] and in test [6] was “inactive” in each case. For the same compound, the Potency result in test [7], in test [10], in [14], in test [15] and in test [16] was “inactive” each time. Further, the outcome in test [5], in test [8], in [9], in test [11], in test [12] and in test [13] was inactive.
With `O=C1C2(Cl)C3(Cl)C4(Cl)C(Cl)(Cl)C5(Cl)C3(Cl)C1(Cl)C5(Cl)C24Cl` (centres undefined), the Potency in test [1] was 60.1 µM (active); in test [3] it was 37.9 µM (active); in test [19], 1.9 µM (active); in [20], 536 nM (active) and 585 nM (active). Also, the Potency result in test [2], in test [6], in test [7], in test [10], in test [14] and in test [15] was “inactive” throughout. Further, the Potency result in test [16] was “inactive”. The result in [5], in test [8], in test [9], in [11], in test [12] and in test [13] was inactive.
For the compound `Nc1nc(N)nc(Cl)n1`, the Potency result in test [1], in test [2], in test [3], in test [19], in test [20] and in [6] was “inactive” each time. Moreover, the Potency entry in test [10], in [14], in test [15], in test [16], in test [17] and in test [18] was “inactive” in each case. In addition, the result in test [5], in [8], in [9], in test [12] and in [13] was inactive.
